{
  "source": "PubChem BioAssay AID1554",
  "about": "(Broad Institute, 2009)",
  "note": "Screen size: about 300,000 compounds; about 520 (0.17%) were called active. The full list was thinned out, with actives kept by preference. Values without a mark were called inactive. No stated cut-off is given here; in the data, active means inhibition above about 50%; inconclusive means no clear call, values can overlap the other calls; inactive means below that.",
  "data": [
    {"experiment": "PubChem AID 1554", "settings": "BJeLR (HRASV12) viability, CellTiter-Glo ATP luminescence, 48 h; hits give high values; concentration not given here", "values": [
      {"compound": "COc1ccc(C2=NS(=O)(=O)N(C)C(C(=O)N3CCCCC3)=C2)cc1", "inhibition": "-1.58%"},
      {"compound": "CC(=O)NCCc1ccc(S(=O)(=O)N(C)C2CCS(=O)(=O)C2)cc1", "note": "(stereo unspecified)", "inhibition": "7.45%"},
      {"compound": "CC1=C/C(=N\\OS(=O)(=O)c2ccccc2)C=CC1=O", "inhibition": "91.4% (active)"},
      {"compound": "Cc1ccc(Oc2nc(-c3ccccn3)nc3ccccc23)cc1", "inhibition": "4.2%"},
      {"compound": "COc1ccc2c(c1)N(C)/C(=C1/SC(=S)N(NC(C)=O)C1=O)S2", "inhibition": "1.69%"},
      {"compound": "CC1COc2ccccc2N1S(=O)(=O)c1ccccc1", "note": "(stereo unspecified)", "inhibition": "-0.313%"},
      {"compound": "CCCCCC(O)(CCN1CCCCC1)c1ccccc1", "note": "(stereo unspecified)", "inhibition": "-2.94%"},
      {"compound": "CC(C)CC[n+]1ccn(C2=C([O-])c3ccccc3C(=O)/C2=N\\S(=O)(=O)c2ccccc2)c1", "inhibition": "-5.54%"},
      {"compound": "Cc1cc(F)ccc1NC(=O)C(C)n1c2ccccc2c2nc(=O)cc(C)n21", "note": "(stereo unspecified)", "inhibition": "-6.86%"},
      {"compound": "COC(=O)CN1C(=O)C(C)(C)Oc2ccc(C(=O)Nc3cccc(OC)c3)cc21", "inhibition": "-4.31%"},
      {"compound": "CCOC(=O)C1=C(CSc2nnnn2C)N(C)C(=O)NC1c1ccccc1", "note": "(stereo unspecified)", "inhibition": "0.916%"},
      {"compound": "CCCCCCCCCCCCn1ccc(=N)cc1", "inhibition": "87.5% (active)"},
      {"compound": "CC1(C)CC(=O)C(C=NCCN2CCN(C(=S)Nc3cccc(Cl)c3)CC2)=C(O)C1", "inhibition": "8.42%"},
      {"compound": "O=C(NCc1ccco1)c1ccc(NS(=O)(=O)c2cccc([N+](=O)[O-])c2)cc1", "inhibition": "5.53%"},
      {"compound": "COc1ccc(CN(C)C(=O)CC(c2ccccc2)c2ccccc2)cc1", "inhibition": "3.85%"},
      {"compound": "Cn1cc(CCC(=O)N2CCCC(C(=O)c3ccc(C(C)(C)C)cc3)C2)cn1", "note": "(stereo unspecified)", "inhibition": "-7.89%"},
      {"compound": "O=C(/C=C/c1ccco1)Nc1cccc(-c2nc3ccccc3[nH]2)c1", "inhibition": "-10.7%"},
      {"compound": "O=C1C2CCCN2C(=O)N1CCCCN1CCN(c2cccc(C(F)(F)F)c2)CC1", "note": "(stereo unspecified)", "inhibition": "-4.72%"},
      {"compound": "CCOC(=O)/C(=C\\c1ccc([N+](=O)[O-])cc1)C(=O)c1cc(C(C)=O)c(Nc2ccccc2)s1", "inhibition": "58.8% (active)"},
      {"compound": "CCOC(=O)c1c(N)sc2c1CCCC2=O", "inhibition": "7.59%"},
      {"compound": "COc1cc(C(CCN2CCN(c3ccccc3)CC2)c2c(OC)cc(OC)c3ccc(=O)oc23)cc(OC)c1OC", "note": "(stereo unspecified)", "inhibition": "-7.5%"},
      {"compound": "CC[C@H]1CN2CCc3cc(OC)c(OC)cc3[C@@H]2C[C@@H]1C[C@H]1NCCc2cc(OC)c(OC)cc21", "inhibition": "71.3% (active)"},
      {"compound": "CNS(=O)(=O)c1cccc(C(=O)NC2CCCc3ccccc32)c1", "note": "(stereo unspecified)", "inhibition": "-3.04%"},
      {"compound": "Cc1ccc(-c2nn(-c3ccccc3)cc2/C=N/NC(=O)c2ccc3c(c2)OCO3)cc1", "inhibition": "11.4%"},
      {"compound": "CN(C)N1C(N)=C(C#N)C(c2ccc(Br)cc2)C2=C1CCCC2=O", "note": "(stereo unspecified)", "inhibition": "-10.4%"},
      {"compound": "CC(C)(C)SCCSC1=CC(=O)CC(c2ccccc2)C1", "note": "(stereo unspecified)", "inhibition": "7.66%"},
      {"compound": "CC1CCCC(N2CCN(C(=O)c3ccc(F)cc3)CC2)C1", "note": "(stereo unspecified)", "inhibition": "-5.87%"},
      {"compound": "CC(C)CNC(=S)NC(=O)c1ccc(Cl)cc1", "inhibition": "-11.5%"},
      {"compound": "CC12C(=O)N(n3cnnc3)C(=O)C1C1C=CC2C1", "note": "(stereo unspecified)", "inhibition": "6.14%"},
      {"compound": "COc1cc(NS(=O)(=O)c2ccc(NC(=S)NC(=O)c3ccc(Br)cc3)cc2)ncn1", "inhibition": "-4.7%"},
      {"compound": "CC(NC(=O)Cn1cc(C(F)(F)F)cc(Cl)c1=O)c1ccccc1", "note": "(stereo unspecified)", "inhibition": "-4.93%"},
      {"compound": "CCCCCN1CC(O)=C(c2ccccc2)C1=N", "inhibition": "-8.91%"},
      {"compound": "CCCn1c(=N)n(CC(=O)c2ccc(Cl)c(Cl)c2)c2ccccc21", "inhibition": "3.45%"},
      {"compound": "COc1cc(NC(=O)CSC(=S)N2CCCC2)c(OC)cc1Cl", "inhibition": "-1.51%"},
      {"compound": "COCCNS(=O)(=O)c1cc(Br)ccc1OC", "inhibition": "-2.67%"},
      {"compound": "CCOC(=O)c1sc(C)c2c1NC(C)(c1cccc3ccccc13)NC2=O", "note": "(stereo unspecified)", "inhibition": "-6.51%"},
      {"compound": "Cc1ccc(Nc2cc(C)nc3c(C)ccc([N+](=O)[O-])c23)cc1", "inhibition": "-0.482%"},
      {"compound": "Cc1nnc(NC(=O)/C=C/c2ccco2)s1", "inhibition": "2.63%"},
      {"compound": "C=CCc1c(C)nc2cc(-c3ccccc3)[nH]n2c1=O", "inhibition": "2.64%"},
      {"compound": "Cc1ccc(OC(=O)c2cncc(Br)c2)c(C)c1", "inhibition": "-5.3%"},
      {"compound": "CC(C)Cn1c(=O)c2ccccc2n2c(CCC(=O)NCc3ccccn3)nnc12", "inhibition": "-6.38%"},
      {"compound": "O=C(c1cc(-c2ccc(Cl)s2)nc2ccccc12)N1CCOCC1", "inhibition": "-8.28%"},
      {"compound": "COC(=O)c1ccc(COC(=O)c2c(C)nn(Cc3ccccc3Cl)c2Cl)o1", "inhibition": "-0.748%"},
      {"compound": "C=CCNc1nc(N)c([N+](=O)[O-])c(NC2CCCCC2)n1", "inhibition": "-1.25%"},
      {"compound": "COc1cc([N+](=O)[O-])ccc1NC(=S)N1CCN(c2ccccn2)CC1", "inhibition": "-1.41%"},
      {"compound": "COc1ccc(S(=O)(=O)N2CCOCC2)cc1NC(=O)COc1ccccc1", "inhibition": "-1.51%"},
      {"compound": "COc1cccc(C(=O)Nc2ccc(N3CCN(C(=O)c4ccco4)CC3)cc2)c1", "inhibition": "11.7%"},
      {"compound": "Cc1ccc(O)c(/C=N/NC(=O)COc2ccc3c(C)cc(=O)oc3c2)c1", "inhibition": "-1.41%"},
      {"compound": "O=C(Oc1ccc(Br)cc1)c1cccnc1", "inhibition": "-11.9%"},
      {"compound": "CC(NC(=O)CCCC1CCCCC1)c1ccc(S(N)(=O)=O)cc1", "note": "(stereo unspecified)", "inhibition": "10.8%"},
      {"compound": "O=C(NC(Nc1nc2ccc([N+](=O)[O-])cc2s1)(C(F)(F)F)C(F)(F)F)c1ccccc1", "inhibition": "77.1% (active)"},
      {"compound": "COc1c(C(=O)N2CCCC2)ccc2ccccc12", "inhibition": "-16.2%"},
      {"compound": "S=c1[nH]ccn1-c1ccc(Cl)cc1", "inhibition": "1.81%"},
      {"compound": "COC(=O)c1ccc(C(=O)Nc2cc(Cl)ccc2Cl)cc1NC(=O)c1ccccc1C", "inhibition": "5.33%"},
      {"compound": "CCCOc1ccc(C(=O)C(CCC(CNCC)C(=O)c2ccc(OCCC)cc2)CNCC)cc1", "note": "(stereo unspecified)", "inhibition": "137% (active)"},
      {"compound": "CCOC(=O)C1CCCN(S(=O)(=O)c2ccc3c(c2)C(C)(C)C(=O)N3C)C1", "note": "(stereo unspecified)", "inhibition": "-8.48%"},
      {"compound": "CCCc1cc(=O)[nH]c(SCC(=O)c2c(N)n(CC(C)C)c(=O)n(C)c2=O)n1", "inhibition": "63.2% (active)"},
      {"compound": "CCC(C)Sc1nc2c(cnn2-c2ccc(F)cc2)c(=O)[nH]1", "note": "(stereo unspecified)", "inhibition": "-2.29%"},
      {"compound": "CC1(C)CC(=O)C=C(N2CCCC2)C1", "inhibition": "0.434%"},
      {"compound": "Cc1ccc(CNC(=O)c2cccnc2Cl)cc1", "inhibition": "1.72%"},
      {"compound": "COc1ccccc1N(C(=O)Cn1nnc2ccccc21)C(C(=O)NCc1ccco1)c1ccc(C)o1", "note": "(stereo unspecified)", "inhibition": "-3.41%"},
      {"compound": "CN1CCN(c2ccc(NC(=O)c3ccccc3)cc2)CC1", "inhibition": "-5.43%"},
      {"compound": "O=c1c(Cl)c(NC2CC2)cnn1-c1ccccc1", "inhibition": "-3.03%"},
      {"compound": "CC(C)(C)c1ccc(/C=C2\\SC(=O)N=C2N)cc1", "inhibition": "-2.23%"},
      {"compound": "COc1ccc(/C=C(\\C#N)c2c[nH]c3ccccc23)cc1", "inhibition": "52.5% (active)"},
      {"compound": "O=C(NCc1ccc2c(c1)OCO2)c1cc2c(s1)CS(=O)(=O)C2", "inhibition": "5.68%"},
      {"compound": "CN(C)CCN(Cc1ccccc1)S(=O)(=O)c1csc(C(N)=O)c1", "inhibition": "7.25%"},
      {"compound": "O=C(N/N=C/c1ccc([N+](=O)[O-])o1)c1cn(-c2ccccc2)nc1-c1ccc(F)cc1", "inhibition": "-4.37%"},
      {"compound": "OCCn1c(-c2ccccc2)csc1=Nc1ccccc1", "inhibition": "3.02%"},
      {"compound": "CCOc1ccc(C(CC(=O)O)NC(=O)C23CC4CC(CC(C4)C2)C3)cc1OC", "note": "(stereo unspecified)", "inhibition": "8.09%"},
      {"compound": "CC(C)n1c(-c2ccncc2)n[nH]c1=S", "inhibition": "-1.2%"},
      {"compound": "CCN(CC)CCCN=C(N)N", "inhibition": "-2.78%"},
      {"compound": "COC(=O)c1c(C(=O)OC)c(-c2cccc(C)c2)n2c1CS(=O)C2", "note": "(stereo unspecified)", "inhibition": "0.411%"},
      {"compound": "CCOC(=O)c1c(C)nc(-c2ccccc2)nc1NC(=O)C(C)C", "inhibition": "-1.6%"},
      {"compound": "CC(OC(=O)CN1C(=O)C2CCCCC2C1=O)C(=O)Nc1ncc(Cl)cc1Cl", "note": "(stereo unspecified)", "inhibition": "6.26%"},
      {"compound": "CSCCC(NC(=O)COc1ccccc1)C(=O)OCCOc1ccc(Br)cc1", "note": "(stereo unspecified)", "inhibition": "5.25%"},
      {"compound": "O=[N+]([O-])c1cc(Br)c(O)c(/C=N/Nc2nc3ccccc3s2)c1", "inhibition": "7.46%"},
      {"compound": "COCCNC(=S)N1CCN(C)CC1", "inhibition": "6.68%"},
      {"compound": "CCCOc1ccc(C(=O)CCC(=O)OC(C)C(=O)Nc2ccc(NC(C)=O)cc2)cc1", "note": "(stereo unspecified)", "inhibition": "0.465%"},
      {"compound": "CC12CCC(C(=O)N(CCC#N)CCC#N)(CC1=O)C2(C)C", "note": "(stereo unspecified)", "inhibition": "-15.4%"},
      {"compound": "N#Cc1cccc(CN2CCC(=O)N([C@H](CO)c3ccccc3)CC2)c1", "inhibition": "4.84%"},
      {"compound": "CSc1n[nH]c(=S)n1N", "inhibition": "6.98%"},
      {"compound": "CCOC(=O)c1cc2cc3ccccc3cc2oc1=O", "inhibition": "-11.8%"},
      {"compound": "CC(=O)c1ccc(N2Cc3ccccc3C2)cc1", "inhibition": "-5.06%"},
      {"compound": "CCOC(=O)c1c(C)[nH]c2c1-c1ccccc1C(=O)C2=O", "inhibition": "74.1% (active)"},
      {"compound": "O=C(NCCOc1cccnc1)c1ccc(OC2CCN(Cc3ccccn3)CC2)cc1", "inhibition": "113% (active)"},
      {"compound": "COc1cccc(-c2cc(C(=O)N3CCN(c4ccccc4OC)CC3)no2)c1", "inhibition": "-5.2%"},
      {"compound": "CC(C)CN(C(=O)c1cccc(S(=O)(=O)N2CCCCC2)c1)C1CCS(=O)(=O)C1", "note": "(stereo unspecified)", "inhibition": "2.4%"},
      {"compound": "CCOC(=O)C1CCN(S(=O)(=O)c2ccc3c(c2)N(C(C)=O)CCO3)CC1", "inhibition": "6.7%"},
      {"compound": "Cc1cc(=O)[nH]c(SCc2ccc(Cl)cc2)n1", "inhibition": "0.607%"},
      {"compound": "Cc1[nH]c2ccccc2c1-c1ccc(Cl)nn1", "inhibition": "7.01%"}
    ]}
  ]
}
